This is an account of results in PubChem BioAssay (Tox21).

Results filed as inconclusive are left out. Values without a mark were called inactive. Active and inactive are the calls of the source. Calls follow the shape of the dose curve; as a rule, active = well fitted curve in the direction sought with a large enough effect in the repeat runs; inconclusive = weak or mixed curves; inactive = no such curve, though single readings can be large; an effect the other way counts as inactive or inconclusive.
% is scaled to controls: 0 for no effect and ±100 for the full control effect; potency is read from the fitted curve at half-maximal effect.
Also: nearly all actives have a fitted effect of over 50% in size.

Cytochrome P450 1A2 (Homo sapiens), sequence (P05177 whole entry, looked up): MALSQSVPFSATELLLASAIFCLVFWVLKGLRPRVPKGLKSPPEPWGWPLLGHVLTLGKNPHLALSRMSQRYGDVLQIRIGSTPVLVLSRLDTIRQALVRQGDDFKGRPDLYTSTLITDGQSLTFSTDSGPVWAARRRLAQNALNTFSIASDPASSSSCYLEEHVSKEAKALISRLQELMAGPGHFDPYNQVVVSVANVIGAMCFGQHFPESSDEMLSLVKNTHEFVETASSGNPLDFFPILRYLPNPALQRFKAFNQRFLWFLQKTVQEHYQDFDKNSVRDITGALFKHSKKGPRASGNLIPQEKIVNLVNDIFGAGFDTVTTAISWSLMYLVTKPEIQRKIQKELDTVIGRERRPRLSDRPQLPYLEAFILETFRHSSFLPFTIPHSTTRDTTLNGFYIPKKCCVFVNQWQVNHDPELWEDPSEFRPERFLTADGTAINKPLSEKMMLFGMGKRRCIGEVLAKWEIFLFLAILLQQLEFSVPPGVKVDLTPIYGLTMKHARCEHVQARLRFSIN

For one assay, the target named is Cytochrome P450 1A2 (Homo sapiens) (UniProt P05177). The assay is described as follows: Cytochrome P450 Family 1 Subfamily A Member 2 (CYP1A2) small molecule antagonists: luciferase reporter qHTS assay (AID 1671199). The note with it: P450-Glo CYP1A2 enzyme, luciferin luminescence, 1 h; series mostly up to 53 µM; activity change, negative = inhibition: at the top concentration. The procedure, abridged:
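P450-Glo CYP1A2, 1536-well qHTS: enzyme/proluciferin substrate + cpd (DMSO), 10 min RT; NADPH regen, 1 h RT; detection reagent, 20 min; luminescence, RLU.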
In general terms: A reporter such as luciferase makes a cellular process visible.
In the case of `CCC(=O)C1CC(C(C)C)CC=C1C` (stereo not given), the Potency is 63.3 µM (active). For the molecule `CCCCCC[C@@H](O)C/C=C\CCCCCCCC(=O)OCC(O)CO` (stereo not given in full), the “activity change, negative = inhibition” value is -25.6% [at 115 µM]. The same measure, in the same setting: next, `O=C1Cc2ccccc2N1c1c(Cl)cccc1Cl`: -21% [at 115 µM]; `COc1ccccc1Oc1c(NS(=O)(=O)c2ccc(C(C)(C)C)cc2)nc(-c2ncccn2)nc1OCCO`: 1.99%. Take `CCCCCCCCN`: the “activity change, negative = inhibition” value is -10.2% [at 115 µM].

`C=C/C(C)=C/C/C=C(\C)CCC=C(C)C`: the “activity change, negative = inhibition” value is -19.9% [at 115 µM]. In the case of `CCCCCCNC(=O)n1cc(F)c(=O)[nH]c1=O`, the “activity change, negative = inhibition” value is -25.8%. On to `O=C1c2ccccc2C(=O)c2c(O)c(O)cc(O)c21`, for which the Potency was 35.6 µM (active).

Regarding `O=C(O)CCCCCCCCCCCBr`, the “activity change, negative = inhibition” value was -4.12% [at 115 µM]. Consider `Nc1nc2ccc([N+](=O)[O-])cc2s1`, for which the Potency is 9.74 µM (active). In the case of `CCOc1cccc(-n2cc(C(=O)N3CCN(c4cc(C(=O)O)c5ccccc5c4)CC3)nc2-c2ccc(C)cc2)c1`, the “activity change, negative = inhibition” value was -17.9% [at 115 µM].

As to `OC1(c2ccccc2)CCNCC1`, the “activity change, negative = inhibition” value is -12.1%. `O=C(CCc1ccc(O)cc1)c1c(O)cc(O)cc1O`: the Potency is 36.4 µM (active). On to `CC1CC(OC(=O)C(O)c2ccccc2)CC(C)(C)N1C` (stereo not given), for which the “activity change, negative = inhibition” value is 15.2%. For the molecule `Cc1[nH]cnc1CN1CCc2c(c3ccccc3n2C)C1=O`, the Potency was 0.812 µM (active). For `CC1(C)O[C@@H]2C[C@H]3[C@@H]4C[C@H](F)C5=CC(=O)C=C[C@]5(C)[C@H]4[C@@H](O)C[C@]3(C)[C@]2(C(=O)CO)O1`, the “activity change, negative = inhibition” value was 6.91%. On to `CNC(=O)c1cnn(-c2nc(N)c3ncn([C@@H]4O[C@H](CO)[C@@H](O)[C@H]4O)c3n2)c1`, for which the “activity change, negative = inhibition” value was 12.5%. Turning to `Cc1cc(O)c(C)c(C)c1O`, the Potency was 15.5 µM (active). The same measure, in the same setting: in the case of `Clc1cc(Cl)nc(Cl)n1` it was 36 µM (active).

On to `COc1cc(N)c(Cl)cc1C(=O)NC1CCN(CCCOc2ccc(F)cc2)CC1OC` (stereo not given), for which the “activity change, negative = inhibition” value is -7.18%. On the same count and under the same terms, next, `CN(C)CCN1C(=O)c2ccccc2N(C)c2ccccc21`: -16.4%. With `CCCCCCCCCI`, the “activity change, negative = inhibition” value is -12.7% [at 115 µM]. As to `CC/C=C1/OC(=O)c2ccccc21`, the Potency was 5.51 µM (active).

`CCOc1ccccc1O[C@H](c1ccccc1)[C@H]1CNCCO1`: the “activity change, negative = inhibition” value was -11.8%. Consider `CN1C[C@H](C(=O)N[C@]2(C)O[C@@]3(O)[C@@H]4CCCN4C(=O)[C@H](Cc4ccccc4)N3C2=O)C[C@@H]2c3cccc4[nH]cc(c34)C[C@H]21`, for which the “activity change, negative = inhibition” value is 16.8%.

Another assay deals with Voltage-gated inwardly rectifying potassium channel KCNH2 (Homo sapiens) (UniProt Q12809). Kind of assay: Human Ether-a-go-go-Related Gene (hERG) channel small molecule antagonists: fluorescence cell-based qHTS assay (AID 1671200).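 As to activity change, negative = inhibition: hERG-expressing U2OS cells given a thallium stimulus after FluxOR II dye loading.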 The note with it: hERG-U2OS cells, FluxOR thallium flux fluorescence; series mostly up to 76.8 µM; activity change, negative = inhibition: at the top concentration. The procedure, abridged: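 U2OS cells expressing the channel were plated at 1000 cells/well, incubated overnight at 37 C, then loaded with FluxOR II thallium-sensitive dye for 1 h at room temperature in the dark, with a further 10 min at room temperature before stimulation.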
Voltage-gated inwardly rectifying potassium channel KCNH2 (Homo sapiens), sequence (Q12809 whole entry, looked up): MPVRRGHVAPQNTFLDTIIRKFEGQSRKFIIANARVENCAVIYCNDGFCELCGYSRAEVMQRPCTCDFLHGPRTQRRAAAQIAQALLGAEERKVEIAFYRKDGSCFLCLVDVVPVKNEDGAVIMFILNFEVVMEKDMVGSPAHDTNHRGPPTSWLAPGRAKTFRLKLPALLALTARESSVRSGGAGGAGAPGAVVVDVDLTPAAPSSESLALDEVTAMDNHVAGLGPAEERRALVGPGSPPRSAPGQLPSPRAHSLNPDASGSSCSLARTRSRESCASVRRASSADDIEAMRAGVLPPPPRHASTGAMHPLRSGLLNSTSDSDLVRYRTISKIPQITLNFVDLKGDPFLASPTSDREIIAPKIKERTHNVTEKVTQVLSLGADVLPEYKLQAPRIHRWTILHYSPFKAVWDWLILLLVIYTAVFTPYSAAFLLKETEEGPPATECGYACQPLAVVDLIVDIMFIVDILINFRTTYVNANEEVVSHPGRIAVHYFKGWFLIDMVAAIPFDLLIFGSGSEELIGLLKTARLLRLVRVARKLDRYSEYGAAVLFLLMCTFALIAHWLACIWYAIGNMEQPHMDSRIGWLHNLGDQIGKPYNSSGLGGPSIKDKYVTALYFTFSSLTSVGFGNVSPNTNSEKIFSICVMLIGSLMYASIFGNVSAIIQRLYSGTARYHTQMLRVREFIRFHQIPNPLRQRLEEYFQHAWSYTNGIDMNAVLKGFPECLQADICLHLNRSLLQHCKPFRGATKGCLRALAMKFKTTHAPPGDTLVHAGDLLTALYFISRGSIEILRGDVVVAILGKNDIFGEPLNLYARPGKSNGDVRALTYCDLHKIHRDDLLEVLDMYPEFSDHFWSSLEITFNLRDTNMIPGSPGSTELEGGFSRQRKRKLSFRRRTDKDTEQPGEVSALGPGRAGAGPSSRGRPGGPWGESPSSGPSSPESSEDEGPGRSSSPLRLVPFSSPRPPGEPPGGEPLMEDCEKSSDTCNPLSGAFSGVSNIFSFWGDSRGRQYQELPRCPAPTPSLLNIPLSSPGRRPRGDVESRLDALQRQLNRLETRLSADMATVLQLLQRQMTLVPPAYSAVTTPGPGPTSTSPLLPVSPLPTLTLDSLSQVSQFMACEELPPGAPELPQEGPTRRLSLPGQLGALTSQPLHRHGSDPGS
(In general: Block of hERG is tested as a sign of cardiac risk.)
Turning to `O=c1cc(-c2ccccc2)oc2cc(O)cc(O)c12`, the “activity change, negative = inhibition” value is -13.6%. As to `C[C@@H](CN(C)C)CN1c2ccccc2Sc2ccccc21`, the Potency is 9.52 µM (active). `CCCCCC[C@@H](O)C/C=C\CCCCCCCC(=O)OCC(O)CO` (stereo not given in full): the “activity change, negative = inhibition” value is 1.23%. In the case of `CCC(C)(C)OC`, the “activity change, negative = inhibition” value is -11.2%. Take `OC[C@H]1O[C@@H](n2cnc3c(=S)nc[nH]c32)[C@H](O)[C@@H]1O`: the “activity change, negative = inhibition” value was 2.16% [at 35.3 µM]. As to `OCCN1CCN(CCCN2c3ccccc3Sc3ccc(Cl)cc32)CC1`, the Potency is 2.68 µM (active).

As to `CCCCCCCCN`, the “activity change, negative = inhibition” value was -11.6%. For the molecule `C=C/C(C)=C/C/C=C(\C)CCC=C(C)C`, the “activity change, negative = inhibition” value is -19.8%.

Consider `CCCCCCNC(=O)n1cc(F)c(=O)[nH]c1=O`, for which the “activity change, negative = inhibition” value is 0.122% [at 35.3 µM]. On the same count and under the same terms, next, `CC(C)C=O`: 5.69%; `O=C(O)CCCCCCCCCCCBr`: 13.1%. Same read-out and setting: in the case of `OC1(c2ccccc2)CCNCC1` it was -0.269% [at 35.3 µM]; in that of `CC1(C)[C@@H](OC(=O)CCC(=O)O)CC[C@]2(C)[C@H]3C(=O)C=C4[C@@H]5C[C@@](C)(C(=O)O)CC[C@]5(C)CC[C@@]4(C)[C@]3(C)CC[C@@H]12`, 16.8% [at 35.3 µM]; in that of `CC(C)C(O)(c1ccc(OC(F)(F)F)cc1)c1cncnc1` (stereo not given), -6.4%. Same read-out and setting: in the case of `CC(C)(O)c1ccc(CNC(=O)c2cccnc2Oc2ccc3nonc3c2)cc1` it was 1.67%.

Take `O=c1c(O)c(-c2ccc(O)cc2)oc2cc(O)cc(O)c12`: the Potency entry was “inactive”. As for `CC1(C)O[C@@H]2C[C@H]3[C@@H]4C[C@H](F)C5=CC(=O)C=C[C@]5(C)[C@H]4[C@@H](O)C[C@]3(C)[C@]2(C(=O)CO)O1`, the “activity change, negative = inhibition” value was -1.5% [at 35.3 µM]. On the same count and under the same terms, next, `CNC(=O)c1cnn(-c2nc(N)c3ncn([C@@H]4O[C@H](CO)[C@@H](O)[C@H]4O)c3n2)c1`: -2.43% [at 35.3 µM]. `Cc1cc(O)c(C)c(C)c1O`: the “activity change, negative = inhibition” value is 3.93% [at 35.3 µM].

Consider `Clc1cc(Cl)nc(Cl)n1`, for which the “activity change, negative = inhibition” value is -1.78%. Same read-out and setting: next, `C1C[C@@H]2[C@H]3CC[C@H](C3)[C@@H]2C1`: -4.78%; `CCOC(=O)C1=C(C)NC(C)=C(C(=O)OC)C1c1cccc(Cl)c1Cl` (stereo not given): -2.88% [at 35.3 µM]. Still for that read-out and setting: in the case of `CN(C)CCN1C(=O)c2ccccc2N(C)c2ccccc21` it was -14.9% [at 35.3 µM]. Take `Nc1cccc2c1CN(C1CCC(=O)NC1=O)C2=O` (stereo not given): the “activity change, negative = inhibition” value is -4.25% [at 35.3 µM]. For `CCCCCCCCCI`, the “activity change, negative = inhibition” value was -2.27%.

As for `CC/C=C1/OC(=O)c2ccccc21`, the “activity change, negative = inhibition” value was -9.25%. `CC(=O)OCCN(CCOC(C)=O)c1ccc(N=Nc2ccc([N+](=O)[O-])cc2C#N)cc1`: the Potency is 17.4 µM (active).

Another assay deals with Cytochrome P450 3A4 (Homo sapiens) (UniProt P08684). Kind of assay: Cytochrome P450 Family 3 Subfamily A Member 4 (CYP3A4) small molecule antagonists: luciferase reporter qHTS assay (AID 1671201). The note with it: P450-Glo CYP3A4 enzyme, luciferin luminescence, 1 h; series mostly up to 115 µM; activity change, negative = inhibition: at the top concentration. The procedure, abridged: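 P450-Glo CYP3A4 system with proluciferin substrate; compounds preincubated 10 min RT with enzyme-substrate mix, then NADPH regeneration added for 1 h RT. Detection reagent 20 min, luminescence read as relative luminescence units.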
Cytochrome P450 3A4 (Homo sapiens), sequence (P08684 whole entry, looked up): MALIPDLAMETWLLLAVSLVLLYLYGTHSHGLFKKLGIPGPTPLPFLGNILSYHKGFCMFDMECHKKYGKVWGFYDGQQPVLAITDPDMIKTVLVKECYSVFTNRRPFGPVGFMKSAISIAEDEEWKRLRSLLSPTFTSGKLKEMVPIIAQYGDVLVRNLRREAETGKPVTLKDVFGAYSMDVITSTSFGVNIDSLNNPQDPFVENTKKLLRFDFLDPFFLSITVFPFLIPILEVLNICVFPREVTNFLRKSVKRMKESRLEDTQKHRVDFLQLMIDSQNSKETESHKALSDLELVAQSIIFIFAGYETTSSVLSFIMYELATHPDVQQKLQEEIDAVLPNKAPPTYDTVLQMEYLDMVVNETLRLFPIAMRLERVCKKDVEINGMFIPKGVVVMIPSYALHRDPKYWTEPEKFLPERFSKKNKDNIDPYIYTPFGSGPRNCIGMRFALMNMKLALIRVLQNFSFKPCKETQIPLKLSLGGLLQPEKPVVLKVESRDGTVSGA
Regarding `O=c1cc(-c2ccccc2)oc2cc(O)cc(O)c12`, the Potency is 17.8 µM (active). Take `CCC(=O)C1CC(C(C)C)CC=C1C` (stereo not given): the Potency was 39.9 µM (active). On the same count and under the same terms, in the case of `O=C1Cc2ccccc2N1c1c(Cl)cccc1Cl` it was 17.8 µM (active). For the molecule `CCC(C)(C)OC`, the “activity change, negative = inhibition” value was 4.15%. On the same count and under the same terms, in the case of `COc1ccccc1Oc1c(NS(=O)(=O)c2ccc(C(C)(C)C)cc2)nc(-c2ncccn2)nc1OCCO` it was -12.4% [at 52.9 µM]. Same read-out and setting: next, `OC[C@H]1O[C@@H](n2cnc3c(=S)nc[nH]c32)[C@H](O)[C@@H]1O`: 0.765% [at 52.9 µM]; `CCCCCCCCN`: 0.391%. As to `C=C/C(C)=C/C/C=C(\C)CCC=C(C)C`, the Potency is 15.9 µM (active). Regarding `CCCCCCNC(=O)n1cc(F)c(=O)[nH]c1=O`, the “activity change, negative = inhibition” value was -19.6% [at 52.9 µM]. On the same count and under the same terms, next, `O=C1c2ccccc2C(=O)c2c(O)c(O)cc(O)c21`: -19.8%; `O=C(O)CCCCCCCCCCCBr`: 34.8%. Still for that read-out and setting: in the case of `CCOc1cccc(-n2cc(C(=O)N3CCN(c4cc(C(=O)O)c5ccccc5c4)CC3)nc2-c2ccc(C)cc2)c1` it was -3.1%; in that of `OC1(c2ccccc2)CCNCC1`, 6.3% [at 52.9 µM].

For the molecule `Oc1cccc(O)c1O`, the “activity change, negative = inhibition” value was -24.9%. `O=C(CCc1ccc(O)cc1)c1c(O)cc(O)cc1O`: the Potency was 12.9 µM (active). For `CC(C)(O)c1ccc(CNC(=O)c2cccnc2Oc2ccc3nonc3c2)cc1`, the Potency is 25.2 µM (active). For `CC1(C)O[C@@H]2C[C@H]3[C@@H]4C[C@H](F)C5=CC(=O)C=C[C@]5(C)[C@H]4[C@@H](O)C[C@]3(C)[C@]2(C(=O)CO)O1`, the Potency is 4.9 µM (active).

With `CNC(=O)c1cnn(-c2nc(N)c3ncn([C@@H]4O[C@H](CO)[C@@H](O)[C@H]4O)c3n2)c1`, the “activity change, negative = inhibition” value is 3.8% [at 52.9 µM]. Still for that read-out and setting: in the case of `Clc1cc(Cl)nc(Cl)n1` it was -0.959%; in that of `CN(C)CCN1C(=O)c2ccccc2N(C)c2ccccc21`, -5.5% [at 52.9 µM]. The same measure, in the same setting: in the case of `CCCCCCCCCI` it was -9.01%; in that of `CC/C=C1/OC(=O)c2ccccc21`, 11.3%. `CC(=O)OCCN(CCOC(C)=O)c1ccc(N=Nc2ccc([N+](=O)[O-])cc2C#N)cc1`: the Potency was 3.56 µM (active).
